Source: the supplement of paper PMC8975748
Counter-ions that a name gives are not always drawn.

Tested on: Saccharomyces cerevisiae BY4741 SeMeCo community
Experiment: z-score of subpopulation abundance vs DMSO median, subpopulation auxotrophic for L; higher = larger share of this subpopulation than in DMSO controls
Conditions: 10 µM; 24 h; SM minimal medium; subpopulation (auxotrophy): L
Protocol: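 Fluorescent four-plasmid SeMeCo (self-establishing metabolically cooperating S. cerevisiae BY4741 community; plasmids pH-mRuby2, pL-mWasabi, pU-eCFP, pM-TagRFP657) was grown 24 h in minimal SM medium with each Selleck FDA-approved drug at 10 µM in 384-well plates. Cells were fixed and imaged by high-content confocal microscopy. For each auxotrophic subpopulation (and the prototroph), a z-score gives the deviation from the DMSO vehicle-control population median.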

| SMILES | z-score of subpopulation abundance |
| --- | --- |
| CNC1CC(N)C(O)C(OC2OC(CO)C(O)C3OC4(OC(C(N)CO)C(O)C(O)C4O)OC23)C1O (centres undefined) [Hygromycin B] | 0.12 |
| C[C@@H]1O[C@@H](O[C@H]2C[C@@H](O)[C@]3(CO)[C@H]4[C@H](O)C[C@]5(C)[C@@H](C6=CC(=O)OC6)CC[C@]5(O)[C@@H]4CC[C@]3(O)C2)[C@H](O)[C@H](O)[C@H]1O [Ouabain] | -0.43 |
| CCN(C)C(=O)Oc1cccc([C@H](C)N(C)C)c1 [Rivastigmine Tartrate] | 1.02 |
| CN1C(=O)COc2c(C(=O)NC3CN4CCC3CC4)cc(Cl)cc21 (centres undefined) [Azasetron HCl] | 0.07 |
| CC[C@@H](C(N)=O)N1CCCC1=O [Levetiracetam] | 0 |
| C[C@@H]1CC[C@H]2[C@@H](C)C(=O)O[C@@H]3O[C@@]4(C)CC[C@@H]1[C@]32OO4 [Artemisinin] | -0.11 |
| COc1ccc2c(c1)[C@]13CCCC[C@@H]1[C@H](C2)N(C)CC3 [Dextromethorphan hydrobromide hydrate] | 0.57 |
| NCCc1c[nH]c2ccc(O)cc12 [Serotonin HCl] | -1.08 |
| COc1ccc2[nH]cc(CCN)c2c1 [5-Methoxytryptamine] | 0.52 |
| COc1ccc2c3c([nH]c2c1)C(C)=NCC3 [Harmaline] | 2.48 |
| C=CN1CCCC1=O.II [Povidone iodine] | 0.47 |
| C[N+](C)(C)CCCCCCCCCC[N+](C)(C)C [Decamethonium Bromide] | -0.55 |
| C[C@H]1O[C@H](O[C@H]2[C@H](O)[C@@H](O)[C@@H](O)[C@H](O)[C@@H]2O)[C@@H](N)C[C@@H]1NC(=N)C(=O)O [Kasugamycin hydrochloride] | 0.8 |
| C=CC[C@]1(O)CC[C@H]2[C@@H]3CCC4=CC(=O)CCC4=C3C=C[C@@]21C [Altrenogest] | 0.59 |
| O=c1cccc2n1C[C@@H]1CNC[C@H]2C1 [Cytisine] | 0.2 |
| COc1ccc(C(CN(C)C)C2(O)CCCCC2)cc1 (centres undefined) [Venlafaxine HCl] | 0.66 |
| CN[C@@H]1[C@@H](O)[C@@H](O[C@@H]2[C@@H](O)[C@H](O[C@H]3O[C@H]([C@@H](C)O)[C@@H](O)[C@H](O)[C@H]3N)[C@@H](N)C[C@H]2N)OC[C@]1(C)O [Geneticin (G418 Sulfate)] | 0.54 |

| SMILES | z-score of subpopulation abundance |
| --- | --- |
| CN(C)[C@@H]1C(=O)C(C(N)=O)=C(O)[C@@]2(O)C(=O)C3=C(O)c4c(O)ccc(Cl)c4[C@@](C)(O)[C@H]3C[C@@H]12 [Chlortetracycline HCl] | -0.76 |
| Cc1cc(C(C#N)c2ccc(Cl)cc2)c(Cl)cc1NC(=O)c1cc(I)cc(I)c1O (centres undefined) [Closantel] | 1.28 |
| CN(C)C(=O)Oc1ccc[n+](C)c1 [Pyridostigmine Bromide] | 0.3 |
| CC[C@H]1CN2CC[C@]3(C(=O)Nc4ccccc43)[C@@H]2C[C@@H]1/C(=C\OC)C(=O)OC [Rhynchophylline] | -0.82 |
| CCCCCCCCCCCCCCCC[n+]1ccccc1 [Cetylpyridinium Chloride] | -2.16 |
| CN1[C@@H]2C[C@@H](OC(=O)[C@H](CO)c3ccccc3)C[C@H]1[C@@H]1O[C@@H]12 [Scopolamine HBr trihydrate] | -0.39 |
| CCN(C)C(=O)Oc1cccc([C@H](C)N(C)C)c1 [Rivastigmine] | -0.94 |
| CC(=O)O[C@H]1C[C@@H]2CC[C@@H]3[C@H](CC[C@@]4(C)[C@H]3C[C@H]([N+]3(C)CCCCC3)[C@@H]4OC(C)=O)[C@@]2(C)C[C@@H]1[N+]1(C)CCCCC1 [Pancuronium dibromide] | -0.47 |
| CN(C)[C@@H]1C(=O)C(C(N)=O)=C(O)[C@@]2(O)C(=O)C3=C(O)c4c(O)cccc4[C@@](C)(O)[C@H]3C[C@@H]12 [Tetracycline HCl] | -0.47 |
| COc1ccc(C(CN(C)C)C2(O)CCCCC2)cc1 (centres undefined) [Venlafaxine] | -0.75 |
| Oc1cc(Cl)ccc1Oc1ccc(Cl)cc1Cl [Triclosan] | -0.94 |
| Nc1nc(N)nc(NC2CC2)n1 [Cyromazine] | 0.49 |
| NCC(O)c1ccc(O)cc1 (racemic) [(+,-)-Octopamine HCl] | -0.17 |
| COC(=O)C1=CCCN(C)C1 [Arecoline HBr] | 0.3 |
| CC[N+](C)(CC)CCOC(=O)C(O)(c1ccccc1)c1ccccc1 [Methylbenactyzine Bromide] | -0.83 |
| CN1[C@@H]2CC[C@H]1C[C@@H](OC(=O)[C@H](CO)c1ccccc1)C2 [Hyoscyamine] | 0.64 |
| CC(C)(O)C(Cl)(Cl)Cl [Chlorobutanol] | 0.36 |
